Rows were chosen to be rich in hits. Some 2.9% of all compounds tested hit in one or more screens of this group.
EPAC2 antag – human EPAC2 antagonism, validation | 16,000 compounds, 1.7% hits | Q8WZA2 | EPAC2 Rap1B BODIPY-GDP exchange, fluorescence | Potency, µM (titrated, usually from 112 µM), inactives show at the top dose activity, negative = inhibition, actives largely listed as inhibitors | AID 1645886;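 further: 100% = activation by cAMP agonist control; nearly all actives have a fitted effect of over 40% in size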
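Fluorescent exchange read-out: 100 nM EPAC2 with 250 nM RAP1B–BODIPY-GDP and 50 uM GDP; BODIPY-GDP release lowers fluorescence. Read at 480/540 nm every 5 min for 30 min at room temperature; normalized to 6.5 mM cAMP.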
EPAC1 ag val – validation of human EPAC1 agonists. 16,000 compounds, 1% hits. EPAC1 Rap1b BODIPY-GDP exchange, fluorescence. O95398. Potency, µM, for the others: max response, positive = active, actives largely listed as activators; further: nearly all actives have a fitted effect of over 70% in size
Target sequence (O95398 whole entry, looked up): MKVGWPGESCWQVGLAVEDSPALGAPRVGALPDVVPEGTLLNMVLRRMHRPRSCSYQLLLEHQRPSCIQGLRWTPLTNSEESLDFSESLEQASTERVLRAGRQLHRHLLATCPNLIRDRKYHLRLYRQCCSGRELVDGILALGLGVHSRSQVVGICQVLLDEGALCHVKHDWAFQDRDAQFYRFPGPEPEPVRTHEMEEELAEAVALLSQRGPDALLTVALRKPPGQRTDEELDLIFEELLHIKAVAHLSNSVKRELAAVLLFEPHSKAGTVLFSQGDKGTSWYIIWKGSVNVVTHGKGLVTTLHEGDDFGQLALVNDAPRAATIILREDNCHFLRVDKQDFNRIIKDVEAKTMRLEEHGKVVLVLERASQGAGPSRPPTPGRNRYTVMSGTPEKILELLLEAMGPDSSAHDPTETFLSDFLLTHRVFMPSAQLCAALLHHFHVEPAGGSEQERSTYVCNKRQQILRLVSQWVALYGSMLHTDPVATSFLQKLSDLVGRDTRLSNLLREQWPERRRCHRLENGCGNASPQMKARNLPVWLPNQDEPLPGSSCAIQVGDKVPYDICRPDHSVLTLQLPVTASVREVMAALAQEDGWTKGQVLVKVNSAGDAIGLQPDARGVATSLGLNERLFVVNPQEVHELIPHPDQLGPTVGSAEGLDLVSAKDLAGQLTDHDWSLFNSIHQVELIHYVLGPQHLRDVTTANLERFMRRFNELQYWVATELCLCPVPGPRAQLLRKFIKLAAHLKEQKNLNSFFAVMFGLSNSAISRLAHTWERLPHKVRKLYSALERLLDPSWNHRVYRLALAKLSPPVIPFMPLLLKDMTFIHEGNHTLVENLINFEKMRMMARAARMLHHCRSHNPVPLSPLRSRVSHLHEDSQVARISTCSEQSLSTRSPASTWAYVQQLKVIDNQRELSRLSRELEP
Active calls of the source: *; ! = not confirmed by another sample; [ ] = dose if it differs, or a comment. The call rests on the fitted dose curve; in most records, active means well fitted curve in the direction sought with a large enough effect; inconclusive means small, poorly fitted or top-dose-only effect, or another doubt; inactive means no such curve, though single readings can be large; an effect the other way counts as inactive or inconclusive. Unless noted, on the % scale 0 is the no-effect control and ±100 the full control effect; potency means the concentration at half of the fitted maximal effect.

`C[C@H](CSC(=O)c1ccccc1)C(=O)N1C[C@@H](Sc2ccccc2)C[C@H]1C(=O)O` gave EPAC2 antag 5% and EPAC1 ag val -21%.
CC1=C(CC(=O)O)c2cc(F)ccc2/C1=C\c1ccc(S(C)(=O)=O)cc1 was read as EPAC2 antag 16% and EPAC1 ag val 9%.
`C=CC[C@@H]1/C=C(\C)C[C@H](C)C[C@H](OC)[C@H]2O[C@@](O)(C(=O)C(=O)N3CCCC[C@H]3C(=O)O[C@H](/C(C)=C/[C@@H]3CC[C@@H](O)[C@H](OC)C3)[C@H](C)[C@@H](O)CC1=O)[C@H](C)C[C@@H]2OC` gave EPAC2 antag 79µM* and EPAC1 ag val -64%.
COc1ncc2nc(-c3ccccc3)c(=O)n(Cc3cccs3)c2n1 was read as EPAC2 antag inconclusive and EPAC1 ag val 112µM*.
CO[C@@H]1[C@H](OC(=O)/C=C/C=C/C=C/C=C/C(=O)O)CC[C@]2(CO2)[C@H]1[C@@]1(C)O[C@@H]1CC=C(C)C was read as EPAC2 antag -4% and EPAC1 ag val -25%.
Screening O=C1CC[C@@H](C(=O)N[C@H]2C[C@@H]2c2ccccc2)N1 returned EPAC2 antag -11% and EPAC1 ag val -5%.
Screening CCCN=C(N)NCCC[C@H](N)C(=O)O returned EPAC2 antag -23% and EPAC1 ag val -2%.
Screening CCCN1CCC(=O)N([C@H](COc2ccccc2)CC(C)C)CC1 returned EPAC2 antag 10% and EPAC1 ag val -17%.
Screening CC(=O)Oc1ccc2c(c1C(C)C)CCC1C(C)(C)CCC[C@@]21C (some centres not stated) returned EPAC2 antag -28% and EPAC1 ag val 100µM*.
COc1ccccc1CC(=O)NCC1Cc2cc(F)cc(-c3cncnc3)c2O1 (configuration not stated) was read as EPAC2 antag -20% and EPAC1 ag val 3%.
CCC(=O)O[C@H]1[C@H](O[C@@H]2[C@@H](C)[C@H](O[C@H]3C[C@@](C)(OC)[C@@H](O)[C@H](C)O3)[C@@H](C)C(=O)O[C@H](CC)[C@@](C)(O)[C@H](O)[C@@H](C)C(=O)[C@H](C)C[C@@]2(C)O)O[C@H](C)C[C@@H]1N(C)C was read as EPAC2 antag 32µM* and EPAC1 ag val -70%.
Screening COc1cc2c(cc1OC)CN(C(=O)[C@@H]1C[C@H](NCc3cn(C)c4ccccc34)CN1C1Cc3ccccc3C1)CC2 returned EPAC2 antag -5% and EPAC1 ag val -1%.
`COc1cc2ccc(=O)oc2cc1O` gave EPAC2 antag -16% and EPAC1 ag val 100µM*!.
O=C(O)[C@H](O)c1ccccc1 was read as EPAC2 antag -12% and EPAC1 ag val -7%.
`CCCCCCCCCc1ccc(OCCOCCO)cc1` gave EPAC2 antag inconclusive and EPAC1 ag val -116%.
`C[C@@H]1NC(=O)[C@@H](N)CNC(=O)[C@H](C2CCNC(N)=N2)NC(=O)/C(=C/NC(N)=O)NC(=O)[C@H](CNC(=O)C[C@@H](N)CCCN)NC1=O` (some centres not stated) gave EPAC2 antag 2%[56.6 µM] and EPAC1 ag val 0%.
`COC(=O)[C@H]1[C@@H]2C[C@@H]3c4[nH]c5ccccc5c4CCN3C[C@H]2CC[C@H]1O` gave EPAC2 antag -7% and EPAC1 ag val -3%.
Screening COc1cccc(Cn2c(=O)c(-c3cccs3)nc3cnc(Nc4cccc(OC)c4)nc32)c1 returned EPAC2 antag -3% and EPAC1 ag val 112µM*.
`CCC(C)[C@H]1COCCS(=O)(=O)N1Cc1ccc(Br)cc1` (some centres not stated) gave EPAC2 antag 10µM* and EPAC1 ag val -124%.
For O=c1c(-c2ccc(O)cc2)coc2cc(O)cc(O)c12 the results were EPAC2 antag -18% and EPAC1 ag val -5%.
`NC(=O)OC[C@@H]1[C@H](NC(=O)/C(=N\OCC(=O)O)c2csc(N)n2)C(=O)N1S(=O)(=O)O` gave EPAC2 antag -23% and EPAC1 ag val 3%.
Screening COc1ccc(C(=O)N2CCC[C@@]3(CCN(Cc4ccncc4)C3)C2)cc1 returned EPAC2 antag -4% and EPAC1 ag val -51%.
For O=C(O)[C@@H]1C[C@H](CP(=O)(O)O)CCN1 the results were EPAC2 antag -24% and EPAC1 ag val -34%.
Screening Cc1cc(C)c2nccc(/C=C/c3ccc(N(C)C)cc3)c2c1 returned EPAC2 antag 45% and EPAC1 ag val 100µM*.
COC(=O)C1=C(C)NC(C)=C([N+](=O)[O-])[C@@H]1c1ccccc1C(F)(F)F was read as EPAC2 antag 40µM* and EPAC1 ag val -14%.
For COc1ncc2nc(-c3cccs3)c(=O)n(Cc3cccs3)c2n1 the results were EPAC2 antag -18% and EPAC1 ag val inconclusive.
For O=S1(=O)CCOC[C@H](CC2CCCCC2)N1Cc1ccccc1F the results were EPAC2 antag inconclusive and EPAC1 ag val -21%.
For CC(C)=CCc1c2c(c3occ(-c4ccc(O)c(O)c4)c(=O)c3c1O)C=CC(C)(C)O2 the results were EPAC2 antag 25µM* and EPAC1 ag val -151%.
COc1cccc(-c2nc3cc4c(cc3cc2CN(C(=O)c2csc(C)n2)C2CC2)CCC4)c1OC was read as EPAC2 antag -2% and EPAC1 ag val 0%.
`CC(C)CN(C[C@@H](OP(=O)(O)O)[C@H](Cc1ccccc1)NC(=O)O[C@H]1CCOC1)S(=O)(=O)c1ccc(N)cc1` gave EPAC2 antag -27% and EPAC1 ag val -15%.
Screening COc1ccc(C(=O)N2CCC3(CC2)CN(c2cccc(-c4ccccc4)c2)C3)cc1 returned EPAC2 antag -26% and EPAC1 ag val 112µM*.
`CCCOC(=O)c1cc(O)c(O)c(O)c1` gave EPAC2 antag 21% and EPAC1 ag val 9%.
For Cn1cccc1C(=O)N1CCC[C@@]2(CCN(c3cccc(-c4ccccc4)c3)C2)C1 the results were EPAC2 antag -29% and EPAC1 ag val 17%.
COc1cccc(-c2cncnc2NCc2ccc(OC)cc2OC)c1 was read as EPAC2 antag 45µM* and EPAC1 ag val 8%.
For CCCCCCC(=O)O[C@H]1CC[C@H]2[C@@H]3CCc4cc(O)ccc4[C@H]3CC[C@]12C the results were EPAC2 antag -19% and EPAC1 ag val -111%.
`COc1cccc(Cn2c(=O)c(-c3cn(C)c4ccccc34)nc3cnc(N4CCNCC4)nc32)c1` gave EPAC2 antag 79µM* and EPAC1 ag val inconclusive.
